Laboratory results published in PubChem BioAssay (Tox21).
Several values for one entry are separate records, joined by “and”; a condition that tells them apart may be missing. Equal entries are not always repeated. Records with an inconclusive call do not appear. Where a call stands in place of a potency, no number is given. The source holds several records for some structures; these can differ, active in one and inactive in another. Activity calls are given as the source filed them. The call rests on the fitted dose curve; in most records, active means well fitted curve in the direction sought with a large enough effect in the repeat runs; inconclusive means weak or mixed curves; inactive means no such curve, though single readings can be large; an effect the other way counts as inactive or inconclusive. Residues, ends and D or L forms follow the SMILES beside them.

Key:
[1] = biological target: Nuclear receptor subfamily 1 group I member 2 (Rattus norvegicus) (UniProt Q9R1A7); assay: Rat pregnane X receptor (rPXR) activation by small molecules, qHTS assay (AID 1346983); conditions: rPXR luciferase reporter cells, One-Glo luminescence, 24 h; max activation: stronger effect = higher value; further: nearly all actives have a fitted effect of over 20% in size
Chain of Nuclear receptor subfamily 1 group I member 2 (Rattus norvegicus) (Q9R1A7 whole entry, looked up): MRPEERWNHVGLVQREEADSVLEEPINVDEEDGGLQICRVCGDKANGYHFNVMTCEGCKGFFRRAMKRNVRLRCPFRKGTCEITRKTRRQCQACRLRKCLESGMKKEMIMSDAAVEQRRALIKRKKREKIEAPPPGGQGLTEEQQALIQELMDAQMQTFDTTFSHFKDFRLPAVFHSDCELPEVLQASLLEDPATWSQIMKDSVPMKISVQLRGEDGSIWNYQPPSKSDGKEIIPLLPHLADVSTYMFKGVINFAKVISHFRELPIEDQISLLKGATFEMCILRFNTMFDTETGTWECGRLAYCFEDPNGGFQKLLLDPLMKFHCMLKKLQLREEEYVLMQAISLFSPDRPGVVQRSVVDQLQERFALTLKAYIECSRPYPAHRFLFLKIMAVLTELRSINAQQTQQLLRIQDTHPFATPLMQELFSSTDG
Method in brief: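 Cell-based rPXR luciferase reporter assay, 2,000 cells per well, rested 5hr at 37 C before compound addition in DMSO, then 24 hr at 37 C. One-Glo reagent was added and luminescence read after 30 min at room temperature.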

[2] = biological target: Nuclear receptor subfamily 1 group I member 2 (Homo sapiens) (UniProt O75469); assay: CYP3A4 induction through human pregnane X receptor (PXR) by small molecules, qHTS assay (AID 1346984); further: nearly all actives have a fitted effect of over 40% in size
Method in brief: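 After 24 h at 37C with compound, DPX-2 cells (HepG2, co-transfected PXR response element and CYP3A4 promoter-luciferase) got 3uM final P450-Glo Luciferin-IPA for 3 h; One-Glo luminescence followed.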

[3] = biological target: Nuclear receptor subfamily 1 group I member 2 (Homo sapiens) (UniProt O75469); assay: Human pregnane X receptor (PXR) activation by small molecules, qHTS assay (AID 1346985); further: nearly all actives have a fitted effect of over 40% in size
Method in brief: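 DPX-2 cells (HepG2 co-transfected with a PXR response element and a CYP3A4-promoter luciferase construct) were seeded at 2,000 per well, rested 5 hr at 37C, then exposed to DMSO-dissolved compounds for 24 hr. Activation was read as luciferase luminescence.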
Potency means the concentration at half of the fitted maximal effect.

| Structure (SMILES) | max activation [1] | Potency [2] | Potency [3] | Potency [1] |
| --- | --- | --- | --- | --- |
| CC/C(=C(/CC)c1ccc(OP(=O)(O)O)cc1)c1ccc(OP(=O)(O)O)cc1 | -1.74% (inactive) | inactive | inactive |  |
| O=C1CC[C@@H](C(=O)N[C@H]2C[C@@H]2c2ccccc2)N1 | -3.97% (inactive) | inactive | inactive |  |
| NCCO/C=C/[C@H](N)C(=O)O | -1.97% (inactive) | inactive | inactive |  |
| COC(=O)C[C@](O)(CCCC(C)(C)O)C(=O)O[C@@H]1C(OC)=CC23CCCN2CCc2cc4c(cc2[C@H]13)OCO4 (some centres not stated) | -15.5% (inactive) | inactive | inactive |  |
| NC(=O)CC[C@@H]1NC(=O)[C@H](Cc2ccccc2)NC(=O)[C@H](Cc2ccc(O)cc2)NC(=O)[C@@H](N)CSSC[C@@H](C(=O)N2CCC[C@H]2C(=O)N[C@@H](CCCN=C(N)N)C(=O)NCC(N)=O)NC(=O)[C@H](CC(N)=O)NC1=O | -0.0397% (inactive) | inactive | inactive |  |
| CC[C@H]1OC(=O)[C@H](C)C(=O)[C@H](C)[C@@H](O[C@@H]2O[C@H](C)C[C@H](N(C)C)[C@H]2O)[C@](C)(OC)C[C@@H](C)C(=O)[C@H](C)[C@H]2N(CCCCn3cnc(-c4cccnc4)c3)C(=O)O[C@]12C | 2.76% (inactive) | inactive and 501 nM (active) | inactive and 794 nM (active) |  |
| CCOC(=O)Cc1ccc(-c2ccccc2)cc1 | -3.15% (inactive) | inactive | inactive |  |
| CNC(=O)OCc1cccc(COC(=O)NC)n1 | 8.37% (inactive) | inactive | inactive |  |
| C[C@H](O)CN(C)C | -2.23% (inactive) | inactive | inactive |  |
| CCCCC[C@H](O)/C=C/[C@@H]1[C@@H](C/C=C\CCCC(=O)O)[C@@H](O)C[C@H]1O | -3.99% (inactive) and -0.657% (inactive) | inactive | inactive |  |
| O=C(O)Cc1nn(Cc2ccc(Br)cc2F)c(=O)c2ccccc12 | 0.657% (inactive) | inactive | inactive |  |
| C=C(Nc1ccc(OCC)cc1)Nc1ccc(OCC)cc1 | -1.1% (inactive) and 0.608% (inactive) | inactive | inactive |  |
| CC(=O)OCC1=C(C(=O)O)N2C(=O)[C@@H](NC(=O)Cc3ccccc3)[C@H]2SC1 | -4.93% (inactive) | inactive | inactive |  |
| O=C(O)/C=C/C(O)c1ccc(Cl)cc1 (configuration not stated) | -1.46% (inactive) | inactive | inactive |  |
| NC(=O)c1cc[n+](CC2=C(C(=O)O)N3C(=O)[C@@H](NC(=O)C(c4ccccc4)S(=O)(=O)[O-])[C@H]3SC2)cc1 (some centres not stated) | -2.77% (inactive) | inactive | inactive |  |
| COC(=O)C(CN)c1c[nH]c2ccc(OC)cc12 (configuration not stated) | -1.11% (inactive) | inactive | inactive |  |
| CC(C)(O/N=C(\C(=O)N[C@@H]1C(=O)N2C(C(=O)[O-])=C(C[n+]3ccccc3)CS[C@H]12)c1csc(N)n1)C(=O)O | 0.831% (inactive) | inactive | inactive |  |
| O=C1C2CC3CC1CC(O)(C3)C2 | -3.68% (inactive) | inactive | inactive |  |
| OCCCNc1ccccc1 | -0.22% (inactive) | inactive | inactive |  |
| CCCOC(=O)c1ccccc1O | -4.53% (inactive) | inactive | inactive |  |
| NCC[C@H](O)C(=O)N[C@@H]1C[C@H](N)[C@@H](O[C@H]2O[C@H](CN)CC[C@H]2N)[C@H](O)[C@H]1O[C@H]1O[C@H](CO)[C@@H](O)[C@H](N)[C@H]1O | -1.85% (inactive) | inactive | inactive |  |
| C[N+]1(CCCCC[N+]2(C)CCCC2)CCCC1 | -2.61% (inactive) | inactive | inactive |  |
| CCCCCCCCCCCC[n+]1ccc2ccccc2c1 | -19.3% (inactive) | inactive | inactive |  |
| CO/N=C(\C(=O)N[C@@H]1C(=O)N2C(C(=O)O)=C(C[N+]3(C)CCCC3)CS[C@H]12)c1csc(N)n1 | -0.506% (inactive) | inactive | inactive |  |
| C=CC[N@@+]12CC[C@@]34c5ccccc5N5/C=C6/[C@H]7C[C@H]8[C@@]9(CC[N@@+]8(CC=C)C/C7=C/CO)c7ccccc7N(/C=C(/[C@@H](C[C@@H]31)/C(=C\CO)C2)[C@H]54)[C@@H]69 | 3.06% (inactive) | inactive | inactive |  |
| CC/C=C\C/C=C\C/C=C\C/C=C\C/C=C\CCCC(=O)O | -0.855% (inactive) | inactive | inactive |  |
| CC(C)[C@H](NC(=O)[C@H](CC(=O)O)NC(=O)[C@H](CCCCN)NC(=O)[C@@H](N)CCCN=C(N)N)C(=O)N[C@@H](Cc1ccc(O)cc1)C(=O)O (H-RKDVY-OH) | -1.21% (inactive) | inactive | inactive |  |

| Structure (SMILES) | max activation [1] | Potency [2] | Potency [3] | Potency [1] |
| --- | --- | --- | --- | --- |
| COc1ccc([C@@H]2CC(=O)c3c(O)cc(O[C@@H]4O[C@H](CO[C@@H]5O[C@@H](C)[C@H](O)[C@@H](O)[C@H]5O)[C@@H](O)[C@H](O)[C@H]4O)cc3O2)cc1O | -3.19% (inactive) | inactive | inactive |  |
| C[C@@H]1C[C@H]2[C@@H]3C[C@H](F)C4=CC(=O)C=C[C@]4(C)[C@@]3(Cl)[C@@H](O)C[C@]2(C)[C@H]1C(=O)COC(=O)C(C)(C)C |  | inactive | inactive | 2.82 µM (active) |
| COc1ccc(/C=N/NC(=O)c2ccncc2)c(C(=O)O)c1OC | -2.1% (inactive) | inactive | inactive |  |
| CCCCCCOC(=O)c1cccnc1 | -0.199% (inactive) | inactive | inactive |  |
| C=CC1=C(C(=O)O)N2C(=O)[C@@H](NC(=O)/C(=N\O)c3csc(N)n3)[C@H]2SC1 (stereo in doubt) | -3.55% (inactive) | inactive | inactive |  |
| CC/C=C\C/C=C\C/C=C\C/C=C\C/C=C\C/C=C\CCC(=O)O | -7.03% (inactive) | inactive | inactive |  |
| CO/N=C(\C(=O)N[C@@H]1C(=O)N2C(C(=O)O)=C(CSc3cnns3)CS[C@H]12)c1csc(N)n1 | -0.96% (inactive) | inactive | inactive |  |
| Nc1cc(Cl)c(NC2=NCCN2)c(Cl)c1 | -1.9% (inactive) | inactive | inactive |  |
| Nc1nc(NC2CC2)c2ncn([C@@H]3C=C[C@@H](CO)C3)c2n1 |  | inactive | 7.08 µM (active) | 5.01 µM (active) |
| CCC1OC(=O)C[C@@H](O)[C@H](C)[C@@H](O[C@@H]2O[C@H](C)C[C@H](N(C)C)[C@H]2O)[C@@H](CC=O)C[C@@H](C)C(=O)/C=C/[C@]2(C)OC2C1C (some centres not stated) | -4.15% (inactive) | inactive | inactive |  |
| CN(C)CCc1c[nH]c2ccc(Cn3cncn3)cc12 | -1.87% (inactive) | inactive | inactive |  |
| CO/N=C(\C(=O)N[C@@H]1C(=O)N2C(C(=O)O)=C(COC(C)=O)CS[C@H]12)c1csc(N)n1 (stereo in doubt) | -7.73% (inactive) | inactive | inactive |  |
| CC1(C)C[C@@H]1C(=O)N/C(=C\CCCCSC[C@H](N)C(=O)O)C(=O)O | -4.56% (inactive) and -1.17% (inactive) | inactive | inactive |  |
| CC1(C)CCC(NC(=O)[C@@H](N)CCC(=O)O)CC1 | -2.85% (inactive) | inactive | inactive |  |
| Cc1ncc(C[n+]2csc(CCOP(=O)(O)O)c2C)c(N)n1 | -1.3% (inactive) | inactive | inactive |  |
| CCN(CC)CC#CCOC(=O)C(O)(c1ccccc1)C1CCCCC1 (configuration not stated) | 13% (inactive) | 8.91 µM (active) | 17.8 µM (active) |  |
| CO[C@H]1C[C@@H]2CC[C@@H](C)[C@@](O)(O2)C(=O)C(=O)N2CCCC[C@H]2C(=O)O[C@H]([C@H](C)C[C@@H]2CC[C@@H](O)[C@H](OC)C2)CC(=O)[C@H](C)C=C(C)[C@@H](O)[C@@H](OC)C(=O)[C@H](C)C[C@H](C)/C=C/C=CC=C1C | -10.6% (inactive) and -9.93% (inactive) | inactive | inactive |  |
| Cc1cnc(C(=O)O)c[n+]1[O-] | -2.61% (inactive) and 6.98% (inactive) and -0.594% (inactive) | inactive | inactive |  |
| CC(C)=CCC/C(C)=C/CC/C(C)=C/CC/C(C)=C/CC1=C(C)C(=O)c2ccccc2C1=O | -1.32% (inactive) | inactive | inactive |  |
| CCC(O)c1ccccc1 (configuration not stated) | -2.74% (inactive) | inactive | inactive |  |
| Cc1c(N)nc([C@H](CC(N)=O)NC[C@H](N)C(N)=O)nc1C(=O)N[C@H](C(=O)N[C@H](C)[C@@H](O)[C@H](C)C(=O)N[C@H](C(=O)NCCc1nc(-c2nc(C(=O)NCCCCN=C(N)N)cs2)cs1)[C@@H](C)O)[C@@H](O[C@@H]1O[C@@H](CO)[C@@H](O)[C@H](O)[C@@H]1O[C@H]1O[C@H](CO)[C@@H](O)[C@H](OC(N)=O)[C@@H]1O)c1cnc[nH]1 | -0.9% (inactive) | inactive | inactive |  |
| CO/N=C(\C(=O)N[C@@H]1C(=O)N2C(C(=O)[O-])=C(C[n+]3cccc4c3CCC4)CS[C@H]12)c1csc(N)n1 | -2.77% (inactive) | inactive | inactive |  |
| CC(CNC(=O)c1cccnc1)NC(=O)c1cccnc1 (configuration not stated) | -2.47% (inactive) | inactive | inactive |  |
| O=C1c2c(O)cccc2[C@H]([C@@H]2O[C@H](CO)[C@@H](O)[C@H](O)[C@H]2O)c2cc(CO)cc(O)c21 | 0.818% (inactive) | inactive | inactive |  |
| CCN(CC)C(=O)c1cccnc1 | -3.83% (inactive) | inactive | inactive |  |
| CO/N=C(\C(=O)N[C@@H]1C(=O)N2C(C(=O)[O-])=C(C[n+]3ccc(N)n3CCO)CS[C@H]12)c1csc(N)n1 | -1.9% (inactive) | inactive | inactive |  |
| CC(C)C[C@H](NC(=O)[C@@H](COC(C)(C)C)NC(=O)[C@H](Cc1ccc(O)cc1)NC(=O)[C@H](CO)NC(=O)[C@H](Cc1c[nH]c2ccccc12)NC(=O)[C@H](Cc1cnc[nH]1)NC(=O)[C@@H]1CCC(=O)N1)C(=O)N[C@@H](CCCN=C(N)N)C(=O)N1CCC[C@H]1C(=O)NNC(N)=O | -1.54% (inactive) | inactive | inactive |  |
